Bioassay records (PubChem BioAssay)
The list is not random: actives were taken first. Their share in the collection is about 3.3%.
GSIS activator: GLuc luminescence reporter in INS-1E cells, primary screen for activators of glucose-dependent secretion of insulin; INS-1E GLuc reporter insulin secretion, 2-3 h; activation, % at 16.6 µM; 370,000 tested, 0.61% active;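 active means lowest replicate activation of at least 40%, so every replicate reaches that level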
CASP6 VEID inh: caspase-6 (human) enzyme inhibition | P55212 | purified caspase-6, Z-VEID-R110 cleavage fluorescence | inhibition, % at 12.5 µM | 350,000 tested, 0.53% active | AID 686996;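 active means mean inhibition across replicates at least about 35%, with every replicate also reaching that limit, limit read from the data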
Target sequence (P55212 24-179 limits assumed): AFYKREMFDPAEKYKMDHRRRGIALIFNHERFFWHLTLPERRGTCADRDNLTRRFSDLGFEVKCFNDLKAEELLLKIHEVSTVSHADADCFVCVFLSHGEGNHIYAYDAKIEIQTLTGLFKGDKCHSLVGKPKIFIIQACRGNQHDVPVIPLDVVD
Target sequence (P55212 194-293 limits assumed): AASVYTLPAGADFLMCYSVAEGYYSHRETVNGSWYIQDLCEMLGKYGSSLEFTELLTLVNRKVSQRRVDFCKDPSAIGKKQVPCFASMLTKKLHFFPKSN
ERAP1 HTS inh: inhibitors of human ERAP1 aminopeptidase; 340,000 tested, 0.15% active; inhibition, % at 10.7 µM; recombinant ERAP1, Leu-AMC fluorescence, 60 min;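 active means mean replicate inhibition of at least 30%, or all replicates individually reaching that 30% level; inactive means mean below 30% and not every replicate reaching it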
SIRT5 block: inhibitors of human sirtuin-5 desuccinylase. Q9NXA8. Purified SirT5, succinyl-peptide AMC, trypsin-coupled fluorescence. inhibition, % at 15 µM. 330,000 tested, 1.1% active. AID 652115; in the data active means inhibition above about 15%
FGF22 binding: shifts melting point of recombinant human FGF22. Q9HCT0. recombinant FGF22 thermal shift, SYPRO orange fluorescence; percent of sucrose octasulfate shift, DMSO zero. activity (Tm shift, normalised), % at 9.99 µM. 340,000 tested, 1.5% active. AID 651658;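 active means mean Tm shift, scaled 0 neutral to 100 positive control, at about 1.3% or above, every replicate too, limit read from the data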
Target sequence (Q9HCT0 whole entry, looked up): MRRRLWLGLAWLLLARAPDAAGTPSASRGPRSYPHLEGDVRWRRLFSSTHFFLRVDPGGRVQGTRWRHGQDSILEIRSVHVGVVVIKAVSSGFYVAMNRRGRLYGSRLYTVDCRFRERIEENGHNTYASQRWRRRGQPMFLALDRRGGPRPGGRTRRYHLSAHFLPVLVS
Hits are given with their value; – = inactive; · = no result shown.

SMILES	GSIS activator	CASP6 VEID inh	ERAP1 HTS inh	SIRT5 block	FGF22 binding
CCOc1ccc(N2CC(C(=O)NCc3ccccc3)CC2=O)cc1 (stereo unspecified)	–	–	–	–	–
O=c1cc(CSc2nnnn2-c2ccc(O)cc2)nc2sccn12	–	–	–	38	–
Cc1noc(C)c1NC(=O)Nc1ccc2c(c1)C(=O)N([C@H](C)CO)C[C@H](C)[C@@H](CN(C)Cc1ccc(Cl)c(Cl)c1)OCCCC[C@@H](C)O2	–	–	–	–	–
Cc1ccc(Nc2nc(N)c3ccccc3n2)cc1Cl	–	–	–	–	2.2
CC(=O)OCC1OC(COC(C)=O)(c2ccc(C)cc2)C(OC(C)=O)C1OC(C)=O (stereo unspecified)	–	–	–	–	51
C/C=C/c1ccc(C2[C@@H]3CN(S(=O)(=O)c4ccccc4)C[C@H]2N3)cc1 (stereo partly specified)	–	–	–	–	·
O=C(CSc1nc2ccccc2c(=O)n1-c1ccc(F)cc1)Nc1ccc(N2CCOCC2)cc1	–	–	–	–	–
C[C@@H]1CCCCO[C@H](CN(C)C(=O)Nc2ccccc2)[C@H](C)CN([C@H](C)CO)C(=O)c2cc(NS(=O)(=O)c3cccs3)ccc2O1	–	–	–	–	–
CCCCCCCCCCCCCCCC(=O)NCCO	–	–	–	–	–
O=C1COc2ccc(S(=O)(=O)CCC(=O)N3CCN(c4ccccc4)CC3)cc2N1	–	–	–	–	–
C[C@H]1CN([C@@H](C)CO)C(=O)c2c(c3ccccc3n2C)-c2ccccc2CO[C@@H]1CN(C)Cc1cccc2c1OCCCO2	·	–	–	19	–
COc1ccc(-c2ccc([C@H]3[C@@H](CO)N4CCCCN(C(=O)c5ccc6c(c5)OCO6)C[C@@H]34)cc2)cc1	–	–	–	–	–
COc1ccc(S(=O)(=O)Nc2ccc3c(c2)C(=O)N([C@@H](C)CO)C[C@@H](C)[C@@H](CN(C)S(=O)(=O)c2ccc(F)cc2)OCCCC[C@@H](C)O3)cc1	–	–	–	–	–
C[C@@H]1CN([C@H](C)CO)C(=O)c2cc(NC(=O)Nc3cccc4ccccc34)ccc2O[C@@H]1CN(C)Cc1ccncc1	–	–	–	–	–
CC(C)N1CCN(Cc2cnc(-c3ccccc3)s2)CC1CCO (stereo unspecified)	–	–	–	22	·
Oc1cccc2ccc(/C=C/c3c(F)cccc3Cl)nc12	–	–	–	–	43
CN1CCN(C2=C(NS(=O)(=O)c3cccs3)C(=O)c3ccccc3C2=O)CC1	–	47	–	–	–
CCCCCCCCCCOC(=O)Cn1c(COc2cccc(C)c2)[n+](C)c2ccccc21	171	–	30	–	–
CC(Oc1cc2oc(=O)c3c(c2cc1Cl)CCCC3)C(=O)NCc1cccnc1 (stereo unspecified)	–	–	–	–	–
C[C@@H]1CN([C@@H](C)CO)C(=O)Cc2cc(NC(=O)c3ccncc3)ccc2O[C@@H]1CN(C)C(=O)Nc1ccc(C(F)(F)F)cc1	–	–	–	–	–
CCOc1ccc(C(=O)NCCc2cnc[nH]2)cc1	–	–	–	–	–
CCCC(=O)Nc1ccc2c(c1)C(=O)N(C)C[C@@H](OC)[C@@H](C)CN(Cc1ccncc1)[C@@H](C)CO2	–	·	·	·	·
O=C(c1ccccc1)c1ccccc1	·	–	–	–	–
CC1(C)Cc2c(sc(NC(=O)C3CC(Cl)=CCC3C(=O)O)c2C#N)CO1 (stereo unspecified)	–	–	–	–	43.3
COCC#Cc1ccc2c(c1)O[C@H](CN(C)CC1CCOCC1)[C@H](C)CN([C@H](C)CO)S2(=O)=O	–	–	–	–	–
SMILES	GSIS activator	CASP6 VEID inh	ERAP1 HTS inh	SIRT5 block	FGF22 binding
CC(C)C#Cc1ccc([C@H]2[C@H]3CN(S(=O)(=O)Cc4ccccc4)CCCCN3[C@H]2CO)cc1	–	·	·	·	·
NCCNC(=O)c1c(O)c2cccc3c2n(c1=O)CCC3	–	–	31	–	–
CCNC(=S)N/N=C/c1ccc(OCCOc2ccccc2C)cc1	137	·	·	·	·
CC(C)(C)C(=O)Nc1nc2c(s1)CN(Cc1ccccc1)CC2	–	–	–	–	43
COc1cccc(-c2ccc(C3[C@@H]4CN(C(=O)Cc5ccncc5)C[C@H]3N4)cc2)c1 (stereo partly specified)	–	·	·	·	–
COc1ccc(CN(C)C[C@H]2OCCCC[C@@H](C)Oc3ccc(NC(=O)Nc4ccc(C(F)(F)F)cc4)cc3C(=O)N([C@H](C)CO)C[C@H]2C)cc1	–	–	–	–	–
C[C@H]1CN([C@@H](C)CO)C(=O)c2cc(NC(=O)C3CC3)ccc2O[C@@H]1CN(C)C(=O)Nc1cccc2ccccc12	–	–	–	–	–
Cc1ccc(NC(=O)/C=C/C(=O)O)c([N+](=O)[O-])c1	–	·	·	·	·
CCOC(=O)C1=C(COC(=O)c2ccc(C)s2)NC(=O)NC1C (stereo unspecified)	–	–	–	–	–
O=C(Nc1ccc(Cl)cc1)N[C@H]1CC[C@@H](CCNC(=O)c2cc(Cl)cc(Cl)c2)O[C@@H]1CO	–	–	–	–	·
COc1ccc(S(=O)(=O)Nc2ccc3c(c2)C(=O)N([C@@H](C)CO)C[C@@H](C)[C@@H](CN(C)S(=O)(=O)c2ccc(F)cc2)OCCCC[C@H](C)O3)cc1	–	–	–	16	–
NC(=O)CSc1nccn1Cc1ccc(Cl)cc1	–	–	–	–	–
CC(=O)c1cccc(NC(=O)CCS(=O)(=O)c2ccc(Br)s2)c1	–	–	–	19	–
COc1ccc(CC(=O)Nc2ccccc2Oc2ccccc2)cc1	–	–	–	·	43
CCOc1ccc(N=Nc2ccc(O)c3ncccc23)cc1	–	–	–	–	–
Cc1ccc(C(NC(=O)N2CCCC2)C(Cl)Cl)cc1F (stereo unspecified)	–	–	–	–	44
O=C(N/N=C/C=C\c1ccco1)c1ccccn1	–	37.2	–	–	–
CN1CCN(C(=O)C[C@@H]2C=C[C@H](NC(=O)c3ccc4c(c3)OCO4)[C@@H](CO)O2)CC1	–	–	–	–	–
Cc1ccc2nc(-c3ccc(SCC(=O)Nc4nnc(C)s4)nc3)[nH]c2c1	459	·	·	·	·
O=C(Nc1ccc(S(=O)(=O)N2CCCCC2c2cccnc2)cc1)c1c(F)cccc1F (stereo unspecified)	–	–	–	–	43.7
COc1cc(CC(=O)O)ccc1OCc1ccccc1	–	–	–	–	–
CCOc1ccc(S(=O)(=O)NCC2(N3CCCCC3)CCCCC2)cc1	–	–	–	–	–
